# According to PubChem BioAssay (NCATS):
# Where “and” joins values, the source holds several entries; their conditions need not be identical. Identical values can stand only once. Results filed as inconclusive are left out. Values without a mark were called inactive. Calls of active or inactive are those of the source. Calls follow the shape of the dose curve; as a rule, active = well fitted curve in the direction sought with a large enough effect; inconclusive = small, poorly fitted or top-dose-only effect, or another doubt; inactive = no such curve, though single readings can be large or run the other way. Where a SMILES comes first, the peptide text is derived from it. [ ]: non-standard residue; d: D form. pGlu = O=C1CC[C@@H](C(=O)O)N1; Thz = O=C(O)[C@@H]1CSCN1
# Assay: qHTS Assay for Identifying Gametocytocidal Compounds (AID 743244);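 as to max response: actives lower the fluorescent signal which means gametocytes are killed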
# Details: P. falciparum 3D7 stage III-V gametocytes, alamarBlue, 72 h; max response: stronger effect = lower value
# How it was run: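 Late gametocytes (III–V), P. falciparum 3D7; 72 h drug, then 24 h alamarBlue; resazurin reduction read by fluorescence.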
# % is scaled to controls: 0 for no effect and ±100 for the full control effect; potency is read from the fitted curve at half-maximal effect.
SMILES,max response,Potency
CC(C(=O)O)c1ccc2c(c1)[nH]c1ccc(Cl)cc12 (stereo not drawn),3.15%,
CC(C(=O)O)c1ccc(C(=O)c2cccs2)cc1 (stereo not drawn),13.3%,
C[N+]1(C)[C@@H]2CC(OC(=O)[C@H](CO)c3ccccc3)C[C@H]1[C@@H]1O[C@@H]12 (stereo partly drawn),-10.6%,
O=C(O)Cc1cccc(-c2cc(CCCCCCc3ccc(O[C@H]4O[C@H](CO)[C@@H](O)[C@H](O)[C@@H]4O)c(-c4cccc(CC(=O)O)c4)c3)ccc2O[C@H]2O[C@H](CO)[C@@H](O)[C@H](O)[C@@H]2O)c1,36.1%,
O=C(O)COc1ccc(C(=O)c2cccs2)c(Cl)c1Cl,-3.69% and 20.3%,
c1ccc2sc(SN3CCOCC3)nc2c1,-2.78%,
O=C(O)Cc1ccc(-c2ccccc2)cc1,-0.327%,
Nc1ccc(C(=O)O)c(O)c1,1.29%,
CC1(C)[C@@H](O)CC[C@]2(C)[C@H]3C(=O)C=C4[C@@H]5C[C@@](C)(C(=O)O)CC[C@]5(C)CC[C@@]4(C)[C@]3(C)CC[C@@H]12,6.32% and -6.89%,
Cc1[nH]cnc1CN1CCc2c(c3ccccc3n2C)C1=O,-6.58%,
O=C(/C=C/c1ccccc1)NCCO,7.68%,
CCCCC[C@H](O)/C=C/[C@@H]1[C@@H](C/C=C\CCCC(=O)O)[C@@H](O)C[C@H]1O,-4.72% and 7.02%,
Cc1ccc(O)c(-n2nc3ccccc3n2)c1,-7.72%,
COc1cc2c3cc1Oc1cc(ccc1O)C[C@@H]1c4c(cc(OC)c(O)c4Oc4ccc(cc4)C[C@@H]3N(C)CC2)CC[N+]1(C)C,1.34%,
CC(=O)[C@]1(O)Cc2c(O)c3c(c(O)c2[C@@H](O[C@H]2C[C@H](N)[C@H](O)[C@H](C)O2)C1)C(=O)c1c(O)cccc1C3=O,,5.62 µM (active)
Cc1onc(-c2c(F)cccc2Cl)c1C(=O)N[C@@H]1C(=O)N2[C@@H]1SC(C)(C)[C@@H]2C(=O)O,16.8% and -3.16%,
O=C1CC[C@@H](C(=O)N2CSC[C@H]2C(=O)O)N1 ([pGlu]-[Thz]-OH),5.51%,

SMILES,max response,Potency
CC[C@H]1OC(=O)[C@H](C)[C@@H](O[C@H]2C[C@@](C)(OC)[C@@H](O)[C@H](C)O2)[C@H](C)[C@@H](O[C@@H]2O[C@H](C)C[C@H](N(C)C)[C@H]2O)[C@](C)(O)C[C@@H](C)C(=O)[C@H](C)[C@@H](O)[C@]1(C)O,1.77% and 0.604%,
C#CC1(O)CC[C@H]2[C@@H]3CCC4=CCCC[C@@H]4[C@H]3CC[C@@]21C (stereo partly drawn),18.8%,
[O-][n+]1ccccc1SSc1cccc[n+]1[O-],,0.148 µM (active)
C=CCN1C(=O)C(CC(C)C)NC1=S (stereo not drawn),24.3% and -10.7%,
C=CCc1cccc(/C=N/NC(=O)CN2CCN(Cc3ccccc3)CC2)c1O,,29.6 µM (active)
CO[C@@]1(NC(=O)Cc2cccs2)C(=O)N2C(C(=O)O)=C(COC(N)=O)CS[C@@H]21,-0.875% and -15%,
CC1(C)C[C@@H]1C(=O)N/C(=C\CCCCSC[C@H](N)C(=O)O)C(=O)O,3.26% and 5.48%,
Cc1ccc(C(=O)c2ccc(CC(=O)O)n2C)cc1,39.2%,
CCCCCCCCCCCC(=O)[O][Sn]([CH2]CCC)([CH2]CCC)[O]C(=O)CCCCCCCCCCC,-1.72%,
COC(=O)C1=C(C)NC(C)=C(C(=O)OCC(C)C)C1c1ccccc1[N+](=O)[O-] (stereo not drawn),0.875%,
Cc1nc2ccccc2n1Cc1ccc(Cl)cc1,3.69%,
C=C(Nc1ccc(OCC)cc1)Nc1ccc(OCC)cc1,14.6% and 14.3%,
O=C(Nc1ccc(C(=O)O)c(O)c1)c1ccccc1,3.53%,
Cc1cc(O)c2ccccc2c1O,,15.8 µM (active)
Clc1ccccc1-c1nc(-c2ccncc2)no1,20.9%,
CO/N=C(\C(=O)N[C@@H]1C(=O)N2C(C(=O)O)=C(COC(C)=O)CS[C@H]12)c1csc(N)n1 (stereo in doubt),12.7%,
